High-throughput results (PubChem BioAssay)
This is a sample that favours compounds with a hit; in the whole collection about 7.3% have one here.
NPC1 prom act: activators of NPC1 promoter; Huh7 NPC1 promoter luciferase reporter, 24 h; Potency, µM (series often up to 9.22 µM), for inactives: at the top dose activation, actives largely listed as activators; hit rate 2.4% among 320,000; further: % of control where 0% means no effect; nearly all actives have a fitted effect of over 60% in size
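Stably transfected Huh7 (NPC1 promoter→luciferase), 1500 cells/well in Opti-MEM + 10% FBS, 2 h settle, then compound 24 h at 37 °C. Luminescence after 10 min with Amplite reagent.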
FLuc counter: firefly luciferase modulation, counter-screen for miR-21 project; hit rate 6.9% among 360,000; P08659; purified FLuc, Km substrates, luminescence inhibition; Potency, µM (doses to about 57.5 µM), for the others: at the top dose activity change, negative = inhibition, hits mostly inhibitors; AID 588342;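 further: plate controls were vehicle for no effect and reference inhibitor for full effect; nearly all actives have a fitted effect of over 55% in size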
Target sequence (P08659 whole entry, looked up): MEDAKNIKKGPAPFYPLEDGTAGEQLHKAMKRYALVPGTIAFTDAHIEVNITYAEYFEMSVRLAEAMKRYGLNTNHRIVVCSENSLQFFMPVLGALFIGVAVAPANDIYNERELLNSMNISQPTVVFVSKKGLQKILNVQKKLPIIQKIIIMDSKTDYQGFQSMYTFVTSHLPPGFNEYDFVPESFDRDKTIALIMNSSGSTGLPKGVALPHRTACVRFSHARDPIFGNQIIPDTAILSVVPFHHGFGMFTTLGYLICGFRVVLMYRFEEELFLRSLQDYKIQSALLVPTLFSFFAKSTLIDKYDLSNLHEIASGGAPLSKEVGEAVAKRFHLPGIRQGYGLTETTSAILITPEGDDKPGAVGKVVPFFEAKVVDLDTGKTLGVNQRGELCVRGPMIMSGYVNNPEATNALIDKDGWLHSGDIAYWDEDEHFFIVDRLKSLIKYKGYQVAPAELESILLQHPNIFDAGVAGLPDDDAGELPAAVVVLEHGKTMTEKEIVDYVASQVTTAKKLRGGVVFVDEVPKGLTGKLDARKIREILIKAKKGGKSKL
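Purified P. pyralis luciferase (10nM final) with 10uM D-luciferin and 10uM ATP (Km levels) in 50mM Tris acetate pH 7.5, 10mM Mg acetate, 0.01% Tween-20, 0.05% BSA; qHTS 6-point titration, ~60 µM downward; luminescence read.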
p53 reactivator: mutant p53 re-activation in reporter cells; AID 504706; H1299 p53-A138V BP100-luciferase reporter, luminescence, 24 h; Potency, µM (titrated, usually from 92.2 µM), without a hit: top-dose activity change, positive = activation, hits mostly activators; hit rate 0.063% among 320,000; further: % of control where 0% means no effect; nearly all actives have a fitted effect of over 45% in size
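H1299 (p53-null), stable ts p53-A138V + BP100-Luc; 1000 cells/well, Opti-MEM/10% FBS; cpd 4 pt, 1:5; 24 h, 37 deg C, 5% CO2; detection reagent 10 min RT; luminescence.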
ELG1 genotox: inducers of genotoxicity in HEK293T ELG1-luciferase cells. HEK293T ELG1-luciferase reporter, luminescence, 16 h. Potency, µM (titrated, usually from 46 µM), inactives show top-dose activity change, positive = activation, most hits filed as activators. hit rate 1.3% among 330,000. AID 504466; further: % of control where 0% means no effect; nearly all actives have a fitted effect of over 60% in size
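Step 1: seed 2,000 HEK293T ELG1-luciferase cells per well. Step 2: add compound or DMSO, incubate 16 hr at 37 °C. Step 3: ONE-Glo, 30 min at room temperature, read luminescence.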
Rab9 prom act: activates the Rab9 promoter; Potency, µM (series often up to 9.22 µM), without a hit: top-dose activation, negative = inhibition, usual class: activators; Huh7 Rab9 promoter-luciferase reporter, luminescence, 24 h; AID 485297; hit rate 2.8% among 320,000; further: % of control where 0% means no effect; nearly all actives have a fitted effect of over 60% in size
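Rab9 promoter-driven luciferase in stably transfected Huh7 cells; 1500 cells/well rested 2 h, exposed to compound in DMSO for 24 h at 37 °C, 5% CO2. Luminescence read 10 min after adding luciferase reagent at ambient temperature.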
SMN2 splice enh: increases expression of the SMN2 splice variant; HEK293 SMN2-luciferase splicing reporter, luminescence, 30-36 h; Potency, µM (series often up to 46.1 µM), for the others: at the highest dose activity change, positive = activation, most hits filed as activators; hit rate 2.8% among 210,000; AID 1458; further: % of control where 0% means no effect; nearly all actives have a fitted effect of over 55% in size
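HEK293 cells carry an SMN2 […]–luciferase reporter in which exon 7 inclusion puts luciferase in frame. Cells were plated 10-12 h before compound addition, then incubated 30-36 h at 37C. ONE-Glo luminescence was read; sodium butyrate at 4.5 mM final served as control.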
* marks the source's active call; other numbers are inactive results; ? = inconclusive; . = no result shown; [ ] = remark or other dose. The call rests on the fitted dose curve; in most records, active means well fitted curve in the direction sought with a large enough effect; inconclusive means small, poorly fitted or top-dose-only effect, or another doubt; inactive means no such curve, though single readings can be large; an effect the other way counts as inactive or inconclusive. Potency means the concentration at half of the fitted maximal effect.

SMILES	NPC1 prom act	FLuc counter	p53 reactivator	ELG1 genotox	Rab9 prom act	SMN2 splice enh
O=S(=O)(c1cccc(F)c1)N1CCC(Oc2ccc(-n3cnnn3)cc2)CC1	.	4.5%	.	.	.	2.8%
COc1ccccc1CNc1ncnc2c1nnn2C	.	-4.7%	.	.	.	.
COc1ccc(NC(=O)c2oc3ccccc3c2NC(=O)Cc2cccs2)c(OC)c1	.	0.3%	.	.	.	10.6%
COc1cccc(C(=O)Nc2cccc(C(=O)NC3=NN(c4c(Cl)cc(Cl)cc4Cl)C(=O)C3)c2)c1	-1.8%	9.53µM*	0.4%	9.2%	17.4%	8.7%
CN(C)c1ccc(NC(=O)CN2CCc3ccccc3C2)cc1	29.2%	23.9µM*	?	?	?	.
COC(=O)c1ccc(NC(=O)N2CCc3c([nH]c4ccccc34)C2c2ccc(C)cc2)cc1 (stereo not drawn)	.	-5.6%	.	.	.	-2.9%
COc1ccc(C2=Nc3cccc4cccc(c34)N2)cc1	4.9%	5.36µM*	-9.2%	-0.4%	-25.7%	3.6%
Cc1ccc(OCc2nc(-c3ccccn3)no2)cc1	1.12µM*	4.78µM*	?	3.66µM*	1.41µM*	8.91µM*
Cc1cc(N2CCOCC2)ccc1/C=C1\SC(=O)N(C(C)C)C1=O	1.41µM*	3.79µM*	14.8%	?	1.41µM*	20.4%
Clc1ccc2c(c1)N(CCCN1CCCC13CCCCC3)c1ccccc1S2	.	.	.	.	.	2.1%[9.22 µM]
O=C(Nc1ccc2sccc2c1)c1cccc(N2C(=O)CCC2=O)c1	?	8.49µM*	8.8%	18.3µM*	3.98µM*	18.6%
COc1ccccc1C(=O)COC(=O)c1ccc(-n2cnnn2)cc1	-3.4%	-0.3%	6.2%	3.2%	0.6%	.
COc1ccc(-c2nn(-c3ccccc3)cc2/C=N/Nc2ccc3ccccc3n2)cc1OC	-4.8%	10.7µM*	26.2%	-8.8%	-19.3%	-65.9%
NC(=O)[C@@H]1CC2(CC(c3cccc(NC(=O)COc4ccc(Cl)cc4)c3)=NO2)CN1C(=O)c1ccccc1 (stereo partly drawn)	0.0%	15.1µM*	-0.3%	-5.4%	0.2%	.
O=S1(=O)N=C(Nc2ccc(N3CCOCC3)c(Cl)c2)c2ccccc21	?	5.36µM*	1.1%	?	3.55µM*	12.6µM*
Oc1ccc(-c2nnc(-c3ccc(O)cc3)nn2)cc1	3.16µM*	2.69µM*	?	18.4%	3.98µM*	14.1µM*
O=C(NCCc1ccccc1)c1ccc(-c2ccccc2C(F)(F)F)o1	-2.6%	?	2.2%	1.3%	-0.7%	8.5%
COCCNC(=O)Cn1c(=O)n(C)c2ccccc21	2.0%	0.2%	-0.9%	2.8%	1.1%	15.4%
Oc1ccc(-c2nccc(-c3ccc(Cl)cc3)n2)cc1	2.0%	16.9µM*	25.9%	?	13.2%	11.9%
CC(=O)c1cccc(NC(=O)Nc2ccc3c(c2)CCC3)c1	?	2.39µM*	6.6%	13.3%	?	.
Cc1ccc(CNC(=O)COc2cc(O)c3c(c2)OC(C)(C)CC3=O)cc1	-3.6%	-17.5%	3.6%	-0.3%	0.0%	.
Cc1cc2nc(-c3ccc[nH]c3=O)[nH]c2cc1C	?	0.338µM*	1.1%	?	0.501µM*	.
COc1ccc(Cl)cc1NC(=O)CN(C)C(=O)c1cn(-c2ccccc2)nc1-c1cccnc1	-2.0%	-3.4%	-17.3%	-23.8%	-6.1%	.
O=C(Nc1scc(-c2ccccc2)c1C(=O)O)c1ccco1	17.1%	10.7µM*	18.7%	?	28.6%	?
Cc1cc(C)c(C(=O)COC(=O)CCn2c(C)csc2=O)cc1C	15.7%	4.78µM*	?	9.9%	?	.
SMILES	NPC1 prom act	FLuc counter	p53 reactivator	ELG1 genotox	Rab9 prom act	SMN2 splice enh
Cc1ccc(-c2noc(CCCC(=O)NCc3ccco3)n2)cc1	.	-15.4%	.	.	.	-4.0%
O=C(Nc1ccccc1N1CCOCC1)c1cccc(Oc2ccccc2)c1	-35.1%	21.3µM*	11.9%	-10.9%	5.7%	.
CCN(CC)C(=O)Cn1cc(C(=O)C(=O)NCCc2c[nH]c3ccccc23)c2ccccc21	?	-12.2%	-11.1%	-2.9%	2.4%	.
COc1ccccc1-c1ccc(Nc2cccc(C(C)=O)c2)nn1	9.6%	?	?	?	23.8%	21.7%
C/C=C1/C(=O)C[C@@H]2[C@H]3CCC4=CC(=O)CC[C@]4(C)[C@@H]3CC[C@]12C	.	.	.	.	.	-46.8%
c1ccc(CCc2cccnc2)nc1	.	.	.	.	.	-3.7%[9.22 µM]
COc1ccccc1-c1cc2nc(C)cc(C)n2n1	26.6%	15.1µM*	14.4%	?	17.6%	.
O=C(NCCc1ccccc1)c1ccccc1Cl	0.355µM*	1.9µM*	-35.2%	?	0.447µM*	.
CS(=O)(=O)Cc1ccc(C(=O)Nc2cccc(-c3nc4ccccc4[nH]3)c2)cc1	13.8%	13.5µM*	-13.0%	-18.6%	18.4%	.
COc1ccc(-c2cc3ccc(O)c(CN4CCC(C)CC4)c3oc2=O)cc1OC	.	-1.1%	.	.	.	.
O=C(NCCc1cccs1)c1ccc(Cn2c(SCc3ccccc3)nc3cccnc32)cc1	.	2.69µM*	.	.	.	.
Cc1ccc(S(=O)(=O)c2cn(CC(=O)Nc3ccc4c(c3)OCO4)c3ccccc3c2=O)cc1C	.	-7.9%	.	.	.	3.7%
CCc1ccc2nc(NC(=O)CN3C(=O)NC4(CCCC4)C3=O)sc2c1	.	.	?	0.4%	.	.
CN(C)c1nc(N)nc(CSc2nc3cc(Cl)ccc3o2)n1	?	?	?	7.31µM*	?	3.7%
CCCCN(CCCC)C1=C(C(=O)c2ccccc2)N(C)S(=O)(=O)c2ccccc21	.	-8.9%	.	.	.	-3.5%
COC(=O)N/N=C/c1c[nH]c2ccccc12	-3.4%	-16.5%	-5.6%	0.3%	1.4%	-46.9%
Cc1c(C(=O)N(C)C)sc2nc(-c3ccccn3)[nH]c(=O)c12	11.1%	?	3.3%	?	?	17.0%
CN1CCN(C(=S)Nc2ccc(Cl)cc2)CC1	-6.9%	?	12.8%	0.1%	0.5%	9.0%
O=C(Cn1c(=O)n(-c2ccccc2)c(=O)c2sc3ccccc3c21)NC1CCCC1	.	-0.4%	.	.	.	-6.5%
CCn1c(C)c(/C=N/Nc2nc3ccccc3s2)c2ccccc21	?	13.5µM*	-0.4%	0.1%	11.8%	-25.4%
COc1ccc(Nc2cc(C(=O)N3CCc4ccccc4C3)c3ccccc3n2)c(OC)c1	-0.6%	15.1µM*	-3.0%	-19.2%	-1.5%	-9.5%
N=C1C(c2nc3ccccc3[nH]2)=C(O)CN1C1CCCCC1	3.16µM*	?	13.3%	?	2µM*	.
